# Test results taken from the supplement of paper PMC4466140.
# How the values were obtained:
# Test in all cases: SPOT peptide array binding signal intensity (averaged, normalized) (arbitrary units (background-subtracted, floor 0; scale differs between SH3 domains)); higher = stronger binding of the SH3 domain to the peptide
# [1] = target: AgAbp1
# In short: (§1)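 Four yeast species supplied the SH3 domains, which were expressed as GST fusions in E. coli BL21(DE3) and purified on glutathione Sepharose. Incubation with cellulose membranes carrying synthetic 15-mer peptides, cysteines exchanged for serines, ran overnight at 4°C at 10 μg/ml in TBS-based blocking buffer. Binding signal is reported as normalized, background-subtracted spot intensity averaged over replicates, in arbitrary units not shared between domains.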
# [2] = target: AgBbc1
# In short: as §1
# [3] = target: AgBem1-D1
# In short: as §1
# [4] = target: AgBzz1-D1
# In short: as §1
# [5] = target: AgBzz1-D2
# In short: as §1
# [6] = target: AgCyk3
# In short: as §1
# [7] = target: AgFus1
# In short: as §1
# [8] = target: AgHof1
# In short: as §1
# [9] = target: AgHse1
# In short: as §1
# [10] = target: AgLsb1
# In short: as §1
# [11] = target: AgLsb4
# In short: as §1
# [12] = target: AgMyo5
# In short: as §1
# [13] = target: AgNbp2
# In short: as §1
# [14] = target: AgRvs167
# In short: as §1
# [15] = target: AgSho1
# In short: as §1
# [16] = target: AgSla1-D1-D2
# In short: as §1
# [17] = target: AgSla1-D3
# In short: as §1
# [18] = target: CaAbp1-D1
# In short: as §1
# [19] = target: CaAbp1-D2
# In short: as §1
# [20] = target: CaBbc1
# In short: as §1
# [21] = target: CaBem1-D1
# In short: as §1
# [22] = target: CaBzz1-D1
# In short: as §1
# [23] = target: CaBzz1-D2
# In short: as §1
# [24] = target: CaCyk3
# In short: as §1
# [25] = target: CaFus1
# In short: as §1
# [26] = target: CaHof1
# In short: as §1
# [27] = target: CaHse1
# In short: as §1
# [28] = target: CaLsb1
# In short: as §1
# [29] = target: CaLsb4
# In short: as §1
# [30] = target: CaMyo5
# In short: as §1
# [31] = target: CaNbp2
# In short: as §1
# [32] = target: CaRvs167
# In short: as §1
# [33] = target: CaRvs167-3
# In short: as §1
# [34] = target: CaSho1
# In short: as §1
# [35] = target: CaSla1-D1-D2
# In short: as §1
# [36] = target: CaSla1-D3
# In short: as §1
# [37] = target: ScAbp1
# In short: as §1
# [38] = target: ScBbc1
# In short: as §1
# [39] = target: ScBem1-D1
# In short: as §1
# [40] = target: ScBzz1-D1
# In short: as §1
# [41] = target: ScBzz1-D2
# In short: as §1
# [42] = target: ScCyk3
# In short: as §1
# [43] = target: ScFus1
# In short: as §1
# [44] = target: ScHof1
# In short: as §1
# [45] = target: ScHse1
# In short: as §1
# [46] = target: ScLsb1
# In short: as §1
# [47] = target: ScLsb2
# In short: as §1
# [48] = target: ScLsb3
# In short: as §1
# [49] = target: ScLsb4
# In short: as §1
# [50] = target: ScMyo3
# In short: as §1
# [51] = target: ScMyo5
# In short: as §1
# [52] = target: ScNbp2
# In short: as §1
# [53] = target: ScPex13
# In short: as §1
# [54] = target: ScRvs167
# In short: as §1
# [55] = target: ScSho1
# In short: as §1
# [56] = target: ScSla1-D1-D2
# In short: as §1
# [57] = target: ScSla1-D3
# In short: as §1
# [58] = target: SpAbp1-D1
# In short: as §1
# [59] = target: SpBbc1
# In short: as §1
# [60] = target: SpBzz1-D1
# In short: as §1
# [61] = target: SpBzz1-D2
# In short: as §1
# [62] = target: SpCyk3
# In short: as §1
# [63] = target: SpHof1
# In short: as §1
# [64] = target: SpHof1-2
# In short: as §1
# [65] = target: SpHof1-3
# In short: as §1
# [66] = target: SpHse1
# In short: as §1
# [67] = target: SpLsb1
# In short: as §1
# [68] = target: SpLsb4
# In short: as §1
# [69] = target: SpMyo1
# In short: as §1
# [70] = target: SpNbp2
# In short: as §1
# [71] = target: SpPex13
# In short: as §1
# [72] = target: SpRvs167
# In short: as §1
# [73] = target: SpSla1-D1-D2
# In short: as §1
# [74] = target: SpSla1-D3
# In short: as §1
binder,measurement,setting,value
VTHRLRISIPGITGR,SPOT peptide array binding signal intensity,[1],9
same,SPOT peptide array binding signal intensity,[2],193
same,SPOT peptide array binding signal intensity,[3],126
same,SPOT peptide array binding signal intensity,[4],58
same,SPOT peptide array binding signal intensity,[5],136
same,SPOT peptide array binding signal intensity,[6],25
same,SPOT peptide array binding signal intensity,[7],1200
same,SPOT peptide array binding signal intensity,[8],20.8
same,SPOT peptide array binding signal intensity,[9],650
same,SPOT peptide array binding signal intensity,[10],4.5
same,SPOT peptide array binding signal intensity,[11],430
same,SPOT peptide array binding signal intensity,[12],1.75
same,SPOT peptide array binding signal intensity,[13],123
same,SPOT peptide array binding signal intensity,[14],20
same,SPOT peptide array binding signal intensity,[15],146
same,SPOT peptide array binding signal intensity,[16],88
same,SPOT peptide array binding signal intensity,[17],3
same,SPOT peptide array binding signal intensity,[18],286
same,SPOT peptide array binding signal intensity,[19],146
same,SPOT peptide array binding signal intensity,[20],234
same,SPOT peptide array binding signal intensity,[21],36
same,SPOT peptide array binding signal intensity,[22],252
same,SPOT peptide array binding signal intensity,[23],114
same,SPOT peptide array binding signal intensity,[24],39.5
same,SPOT peptide array binding signal intensity,[25],1410
same,SPOT peptide array binding signal intensity,[26],1.75
same,SPOT peptide array binding signal intensity,[27],56.8
same,SPOT peptide array binding signal intensity,[28],1.25
same,SPOT peptide array binding signal intensity,[29],47.5
same,SPOT peptide array binding signal intensity,[30],34
same,SPOT peptide array binding signal intensity,[31],882
same,SPOT peptide array binding signal intensity,[32],640
same,SPOT peptide array binding signal intensity,[33],2060
same,SPOT peptide array binding signal intensity,[34],1000
same,SPOT peptide array binding signal intensity,[35],16
same,SPOT peptide array binding signal intensity,[36],252
same,SPOT peptide array binding signal intensity,[37],9
same,SPOT peptide array binding signal intensity,[38],16.2
same,SPOT peptide array binding signal intensity,[39],33.5
same,SPOT peptide array binding signal intensity,[40],44.5
same,SPOT peptide array binding signal intensity,[41],374
same,SPOT peptide array binding signal intensity,[42],82
same,SPOT peptide array binding signal intensity,[43],1730
same,SPOT peptide array binding signal intensity,[44],1
same,SPOT peptide array binding signal intensity,[45],1450
same,SPOT peptide array binding signal intensity,[46],65
same,SPOT peptide array binding signal intensity,[47],25
same,SPOT peptide array binding signal intensity,[48],327
same,SPOT peptide array binding signal intensity,[49],42
same,SPOT peptide array binding signal intensity,[50],≤ 0
same,SPOT peptide array binding signal intensity,[51],1.75
same,SPOT peptide array binding signal intensity,[52],295
same,SPOT peptide array binding signal intensity,[53],7.5
same,SPOT peptide array binding signal intensity,[54],45.2
same,SPOT peptide array binding signal intensity,[55],946
same,SPOT peptide array binding signal intensity,[56],159
same,SPOT peptide array binding signal intensity,[57],46
same,SPOT peptide array binding signal intensity,[58],95.5
same,SPOT peptide array binding signal intensity,[59],32.8
same,SPOT peptide array binding signal intensity,[60],396
same,SPOT peptide array binding signal intensity,[61],≤ 0
same,SPOT peptide array binding signal intensity,[62],9
same,SPOT peptide array binding signal intensity,[63],353
same,SPOT peptide array binding signal intensity,[64],71
same,SPOT peptide array binding signal intensity,[65],594
same,SPOT peptide array binding signal intensity,[66],526
same,SPOT peptide array binding signal intensity,[67],8.25
same,SPOT peptide array binding signal intensity,[68],42
same,SPOT peptide array binding signal intensity,[69],1
same,SPOT peptide array binding signal intensity,[70],1510
same,SPOT peptide array binding signal intensity,[71],17
same,SPOT peptide array binding signal intensity,[72],68.8
same,SPOT peptide array binding signal intensity,[73],≤ 0
same,SPOT peptide array binding signal intensity,[74],10
LEFRAILFIPKRAPF,SPOT peptide array binding signal intensity,[31],1090
same,SPOT peptide array binding signal intensity,[32],224
same,SPOT peptide array binding signal intensity,[33],268
same,SPOT peptide array binding signal intensity,[34],2030
same,SPOT peptide array binding signal intensity,[35],49
same,SPOT peptide array binding signal intensity,[36],249
same,SPOT peptide array binding signal intensity,[37],5
same,SPOT peptide array binding signal intensity,[38],0.25
same,SPOT peptide array binding signal intensity,[39],18
same,SPOT peptide array binding signal intensity,[40],25.5
same,SPOT peptide array binding signal intensity,[41],162
same,SPOT peptide array binding signal intensity,[42],35
same,SPOT peptide array binding signal intensity,[43],3610
same,SPOT peptide array binding signal intensity,[44],1
same,SPOT peptide array binding signal intensity,[45],1790
same,SPOT peptide array binding signal intensity,[46],2
same,SPOT peptide array binding signal intensity,[47],≤ 0
same,SPOT peptide array binding signal intensity,[48],164
same,SPOT peptide array binding signal intensity,[49],11.5
same,SPOT peptide array binding signal intensity,[50],≤ 0
same,SPOT peptide array binding signal intensity,[51],4
same,SPOT peptide array binding signal intensity,[52],593
same,SPOT peptide array binding signal intensity,[53],186
same,SPOT peptide array binding signal intensity,[54],29.2
same,SPOT peptide array binding signal intensity,[55],3570
same,SPOT peptide array binding signal intensity,[56],37.5
same,SPOT peptide array binding signal intensity,[57],94.5
same,SPOT peptide array binding signal intensity,[58],30
same,SPOT peptide array binding signal intensity,[59],11.5
same,SPOT peptide array binding signal intensity,[60],220
same,SPOT peptide array binding signal intensity,[61],0.5
same,SPOT peptide array binding signal intensity,[62],10.5
same,SPOT peptide array binding signal intensity,[63],61.5
same,SPOT peptide array binding signal intensity,[64],29.5
same,SPOT peptide array binding signal intensity,[65],418
same,SPOT peptide array binding signal intensity,[66],1270
same,SPOT peptide array binding signal intensity,[67],≤ 0
same,SPOT peptide array binding signal intensity,[68],10
same,SPOT peptide array binding signal intensity,[69],11
same,SPOT peptide array binding signal intensity,[70],1170
same,SPOT peptide array binding signal intensity,[71],127
same,SPOT peptide array binding signal intensity,[72],17.3
same,SPOT peptide array binding signal intensity,[73],≤ 0
same,SPOT peptide array binding signal intensity,[74],66.5
